Reference: PubChem BioAssay
Several values for one entry are separate records, joined by “and”; a condition that tells them apart may be missing. Equal entries are not always repeated. Records with an inconclusive call do not appear. Activity calls are given as the source filed them.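 How the source made its calls, unless noted: active means normalized viability below 100% at a tested concentration; inactive means the rest.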

Legend:
[1] = Wnt pathway potentiators raising nuclear beta-catenin – imaging, WNT3A-conditioned medium, mouse C2C12, NPC library, primary screen (AID 1117326; in the data active means nuclear beta-catenin stimulation mostly above about 4.2%, no sharp cut-off; inactive means mostly below about 10%); details: stronger effect = higher value
[2] = stimulators of insulin release from INS-1E, primary screen, cell-based, 5 mM glucose, NPC library (AID 1117329;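 active means compound raises insulin release from rat beta cells at 5 mM glucose, no numeric limit stated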); details: rat INS-1E insulin secretion, at 10 µM, stronger effect = higher value
[3] = growth inhibition of GSK3B-pretreated HCT116 cells – cell-based, CellTiter-Glo, 0.2 to 20 µM (AID 1117336;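 active means compounds lowering colon cancer cell viability after pretreatment blocking the GSK3B kinase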); details: HCT116 viability after GSK3B inhibitor, at 20 µM, stronger effect = higher value
[4] = inhibition of endothelial tube formation, primary screen, imaging, VEGF stimulated, CD31 staining, tube area, NPC library (AID 1117340;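 active means compound that reduces growth-factor-driven endothelial tube area in a mixed cell culture, no cutoff stated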); details: VEGF-stimulated ADSC/ECFC co-culture, at 10 µM, stronger effect = higher value
[5] = GLP1 release stimulators, primary, NCI-H716, NPC library (AID 1117341;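 active means compound raises GLP1 secretion from the human gut endocrine cells, with no numeric limit stated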); details: NCI-H716 cells, at 10 µM, stronger effect = higher value
[6] = HCT116 colon cancer cell growth inhibition, primary screen, CellTiter-Glo luminescence, NPC library (AID 1117342;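 active means compounds that lower survival of HCT116 colon cancer cells in the luminescence readout, no numeric limit stated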); details: at 20 µM (top of the series)
[7] = reduced SW480 viability measured with CellTiter-Glo, NPC library, primary (AID 1117343;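 active means compounds that lower viability of the colon cancer cells in the luminescence readout, with no numeric limit stated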); details: CellTiter-Glo luminescence; at 20 µM (top of the series) unless noted
[8] = NPC library primary testing for decreased DLD-1 cell viability via CellTiter-Glo (AID 1117346;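 active means compounds that lower survival of DLD-1 colon cancer cells in the luminescence readout, no cutoff given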); details: DLD-1 viability, CellTiter-Glo luminescence; at 20 µM (top of the series)
[9] = system: Aerobactin synthetase IucA (Klebsiella pneumoniae); assay: inhibition of K. pneumoniae IucA enzyme – biochemical, Tocris library, absorbance (AID 1345561; call rule not given here;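 further: 100% = enzyme without compound and 0% = no enzyme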); details: purified IucA enzyme assay, absorbance (OD) read-out; stronger effect = lower value;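 tested at 8 µM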
[10] = viability loss with induced miR-34 in A549 – imaging, A549 dox-inducible miR-34, nuclei and caspase counts, primary screen (AID 1347080;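 active means compounds whose cell count with miR-34 switched on is under 0.7 times the count with it off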); details: A549 miR-34 inducible, Hoechst nuclei count, 48 h
[11] = galactose survival enhancers in mitochondrial complex I cybrids – cell-based, galactose medium, ATP luminescence, primary screen (AID 1645843;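 active means z-score of at least 1.8 in each of two replicates, scored against plate mean and spread of sample wells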;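 further: positive z means more ATP and so rescue of galactose-driven cybrid death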); details: complex I mutant cybrid cells, 72 h, stronger effect = higher value
[12] = viability loss in pontine glioma line – cell-based, SU-DIPG-XVII, MIPE5.0, CellTiter-Glo, qHTS, dose response (AID 1347060; cut-off not given, nearly all actives have AC50 up to about 26 µM;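 on AC50: cells exposed to compound for 48 hours before viability readout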); details: CellTiter-Glo ATP luminescence
[13] = viability loss in pontine glioma line – cell-based, SU-DIPG-XIII, MIPE4.0, CellTiter-Glo, qHTS, dose response (AID 1347061; cut-off not given, nearly all actives have AC50 up to about 37 µM;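 further: cells exposed to compound for 48 hours before readout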); details: CellTiter-Glo ATP luminescence
[14] = viability loss in pontine glioma line – cell-based, SU-DIPG-IV, MIPE4.0, CellTiter-Glo, qHTS, dose response (AID 1347063; cut-off not given, nearly all actives have AC50 up to about 30 µM;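 further: compound exposure lasted 48 hours before the viability readout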); details: CellTiter-Glo ATP luminescence
[15] = growth inhibition of DIPG cells – cell-based, MIPE5.0 library, qHTS (AID 1347068; cut-off not given, nearly all actives have IC50 up to about 30 µM;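 on IC50: cells exposed to compound for 48 hours before viability readout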); details: SU-DIPG-XXV viability
[16] = MELAS cybrid and Rieske KO viability enhancers – cell-based, MELAS cybrids, Rieske KO mouse fibroblasts, CellTiter-Glo, primary screen (AID 1508586;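 active means mean z-score across replicates of 1.96 or higher in either the MELAS or the Rieske mutant cell line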;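 further: z relative to plate mean and SD of compound and empty wells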); details: low glucose
[17] = drug combination growth inhibition, ovarian cancer – cell-based, oncology-focused library, rucaparib conditional, profiling panel (AID 1508598); details: patient-derived ovarian cancer cells, CellTiter-Glo viability, 144 h, stronger effect = lower value
[18] = stronger effect = lower value, cell number ratio, induced over uninduced
[19] = measured here: relative caspase fold change +Dox/-Dox
[20] = measured here: total cells with miR-34 induction, stronger effect = lower value
[21] = measured here: total cells without miR-34 induction

O=C1OC(OC(=O)c2cccnc2Nc2cccc(C(F)(F)F)c2)c2ccccc21 (centres undefined)
8060: cell count [10, 21]
inactive: nuclear beta-catenin stimulation ([1]; at 10 µM) 21.1% | insulin secretion stimulation [2] 2.7% | viability decrease [3] 17.5% | GLP1 secretion stimulation [5] 1.3% | inhibition of viability [6] 10.2% | viability decrease (inhibition) [8] 31.2% | remaining activity [9] 120% | fold change [10, 18] 0.992 | z-score [11] -0.625
1.33: fold change [10, 19]
11%: nuclear beta-catenin stimulation ([1]; stimulation, at 2 µM)
active: tube area decrease [4] 72.7% | viability decrease (inhibition) [7] 115%
7990: cell count [10, 20]

CNC(=O)c1cc(Oc2ccc(NC(=O)Nc3ccc(Cl)c(C(F)(F)F)c3)cc2)ccn1
1320 and 3300: cell count [10, 20]
active: viability decrease [3] 120% | tube area decrease [4] 111% | inhibition of viability [6] 124% | viability decrease (inhibition) [7] 166% | viability decrease (inhibition) [8] 102% | AC50 [12] 14.8 µM | AC50 [13] 18.7 µM | AC50 [14] 20.9 µM | IC50 [15] 10.5 µM | viability ([17]; at 0.000305 µM, OCI-P5x cells, without rucaparib) 97.6% | viability ([17]; at 0.00122 µM, OCI-P5x cells, without rucaparib) 99.4% | viability ([17]; at 0.00488 µM, OCI-P5x cells, without rucaparib) 99.4% | viability ([17]; at 0.0781 µM, OCI-P5x cells, without rucaparib) 99.6% | viability ([17]; at 5 µM, OCI-P5x cells, with rucaparib 20 µM, 100% = cells with rucaparib alone) 31.8%
inactive: nuclear beta-catenin stimulation ([1]; at 10 µM) -1.4% | insulin secretion stimulation [2] 0.4% | GLP1 secretion stimulation [5] -3.6% | fold change [10, 18] 0.979 and 1.42 | z-score ([16]; MELAS cybrid survival, CellTiter-Glo 48 h, stronger effect = higher value) -0.549 and -0.383 | viability ([17]; at 0.000305 µM, OCI-C5x cells, with rucaparib 10 µM, 100% = cells with rucaparib alone) 115% | viability ([17]; at 0.000305 µM, OCI-C5x cells, without rucaparib) 112% | viability ([17]; at 0.000305 µM, OCI-P5x cells, with rucaparib 20 µM, 100% = cells with rucaparib alone) 124% | viability ([17]; at 0.00122 µM, OCI-C5x cells, with rucaparib 10 µM, 100% = cells with rucaparib alone) 119% | viability ([17]; at 0.00122 µM, OCI-C5x cells, without rucaparib) 111% | viability ([17]; at 0.00122 µM, OCI-P5x cells, with rucaparib 20 µM, 100% = cells with rucaparib alone) 129% | viability ([17]; at 0.00488 µM, OCI-C5x cells, with rucaparib 10 µM, 100% = cells with rucaparib alone) 119% | viability ([17]; at 0.00488 µM, OCI-C5x cells, without rucaparib) 114% | viability ([17]; at 0.00488 µM, OCI-P5x cells, with rucaparib 20 µM, 100% = cells with rucaparib alone) 136% | viability ([17]; at 0.0195 µM, OCI-C5x cells, with rucaparib 10 µM, 100% = cells with rucaparib alone) 111% | viability ([17]; at 0.0195 µM, OCI-C5x cells, without rucaparib) 112% | viability ([17]; at 0.0195 µM, OCI-P5x cells, with rucaparib 20 µM, 100% = cells with rucaparib alone) 133% | viability ([17]; at 0.0195 µM, OCI-P5x cells, without rucaparib) 101% | viability ([17]; at 0.0781 µM, OCI-C5x cells, with rucaparib 10 µM, 100% = cells with rucaparib alone) 108% | viability ([17]; at 0.0781 µM, OCI-C5x cells, without rucaparib) 106% | viability ([17]; at 0.0781 µM, OCI-P5x cells, with rucaparib 20 µM, 100% = cells with rucaparib alone) 144% | viability ([17]; at 0.313 µM, OCI-C5x cells, with rucaparib 10 µM, 100% = cells with rucaparib alone) 111% | viability ([17]; at 0.313 µM, OCI-C5x cells, without rucaparib) 116% | viability ([17]; at 0.313 µM, OCI-P5x cells, with rucaparib 20 µM, 100% = cells with rucaparib alone) 144% | viability ([17]; at 0.313 µM, OCI-P5x cells, without rucaparib) 105% | viability ([17]; at 1.25 µM, OCI-C5x cells, with rucaparib 10 µM, 100% = cells with rucaparib alone) 116% | viability ([17]; at 1.25 µM, OCI-C5x cells, without rucaparib) 120% | viability ([17]; at 1.25 µM, OCI-P5x cells, with rucaparib 20 µM, 100% = cells with rucaparib alone) 155% | viability ([17]; at 1.25 µM, OCI-P5x cells, without rucaparib) 114% | viability ([17]; at 5 µM, OCI-C5x cells, with rucaparib 10 µM, 100% = cells with rucaparib alone) 123% | viability ([17]; at 5 µM, OCI-C5x cells, without rucaparib) 126% | viability ([17]; at 5 µM, OCI-P5x cells, without rucaparib) 116%
1350 and 2320: cell count [10, 21]
0.87 and 0.612: fold change [10, 19]
0.813 and 0.844: z-score ([16]; Rieske KO mouse fibroblast survival, CellTiter-Glo 72 h)
9.1%: nuclear beta-catenin stimulation ([1]; stimulation, at 2 µM)

CCOC(=O)[C@H](CCc1ccccc1)N[C@H]1CS[C@H](c2cccs2)CN(CC(=O)O)C1=O
active: AC50 [13] 14.8 µM | AC50 [14] 1.87 µM
-0.9%: nuclear beta-catenin stimulation ([1]; stimulation, at 2 µM)
inactive: nuclear beta-catenin stimulation ([1]; at 10 µM) 0.9% | insulin secretion stimulation [2] 2% | viability decrease [3] -8.8% | tube area decrease [4] -13.9% | GLP1 secretion stimulation [5] 4.1% | inhibition of viability [6] -4.6% | viability decrease (inhibition) [7] -29% | viability decrease (inhibition) [8] 2.5% | outcome [12] | outcome [15]
